Experimental data reported in PubChem BioAssay (NCI).
This is part of a sample that, as a whole, favours compounds with a hit. Of some 79,000 tested, about 15% had one in any assay. Unmarked numbers belong to inactive results. The source made the active and inactive calls. Cut-off read from the data, not from the text of the source: active = growth inhibition above about 70%; inactive = the rest.

Key:
[1] = NCI Yeast Anticancer Drug Screen. Data for the wt1 strain (AID 149);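 note: 0% = growth of vehicle-treated wt1 cultures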; conditions: S. cerevisiae wt1 strain (SPY 50644) growth inhibition, active compounds read high
How it was run: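 Measured: growth of wt1 yeast under compound versus vehicle treatment, reported as inhibition.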

[2] = NCI Yeast Anticancer Drug Screen. Data for the rad50EPP+ strain (AID 151);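 note: 0% = growth of vehicle-treated control cultures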; conditions: S. cerevisiae rad50 mutant strain, active compounds read high
How it was run: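 Yeast strain carrying rad50 alteration (rad50EPP+) exposed to compounds; growth inhibition measured relative to vehicle-treated controls.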

[3] = NCI Yeast Anticancer Drug Screen. Data for the mgt1 strain (AID 153); conditions: S. cerevisiae mgt1 mutant growth inhibition, active compounds read high
How it was run: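 Yeast mgt1 strain (DNA repair/cell-cycle alteration panel) exposed to compounds; growth inhibition measured relative to vehicle-treated controls.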

[4] = NCI Yeast Anticancer Drug Screen. Data for the rad50 strain (AID 155);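 note: 0% = growth of vehicle-only cultures of the same strain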; conditions: S. cerevisiae rad50 strain growth inhibition, active compounds read high
How it was run: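 Growth of the mutant yeast was measured after compound exposure and referenced to vehicle-treated cultures.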

[5] = NCI Yeast Anticancer Drug Screen. Data for the mec2-1 strain (AID 157); conditions: S. cerevisiae mec2-1 strain, active compounds read high
How it was run: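 mec2-1 yeast strain, carrying an alteration in DNA damage repair or cell cycle control, was exposed to compounds; growth inhibition was measured relative to vehicle-treated controls.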

[6] = NCI Yeast Anticancer Drug Screen. Data for the rad14 strain (AID 159);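 note: 0% = growth of vehicle-treated control cultures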; conditions: S. cerevisiae rad14 strain growth inhibition, active compounds read high
How it was run: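 Here, inhibition of yeast growth was measured after compound exposure, using a strain with a genetic defect in DNA damage repair and vehicle-treated cultures as the reference.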

[7] = NCI Yeast Anticancer Drug Screen. Data for the sgs1 mgt1 strain (AID 161);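 note: 0% = growth of cultures given vehicle only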; conditions: S. cerevisiae sgs1 mgt1 strain, active compounds read high
How it was run: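 Growth of a repair-deficient yeast mutant was monitored after compound treatment and expressed as inhibition relative to vehicle-treated cultures.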

[8] = NCI Yeast Anticancer Drug Screen. Data for the CLN2oe strain (AID 163);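 note: 0% = growth of vehicle-only control cultures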; conditions: S. cerevisiae CLN2oe strain, active compounds read high
How it was run: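 Yeast cells carrying a defined cell-cycle control alteration were exposed to test compounds. Growth inhibition was scored against vehicle-treated control cultures.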

[9] = NCI Yeast Anticancer Drug Screen. Data for the bub3 strain (AID 167); conditions: S. cerevisiae bub3 mutant strain, active compounds read high
How it was run: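 Whole-cell yeast assay. The mutant strain was incubated with compounds, and growth inhibition was determined by comparison with vehicle-treated cells.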

[10] = NCI Yeast Anticancer Drug Screen. Data for the wt2 strain (AID 169);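 note: 0% = growth of vehicle-treated yeast cultures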; conditions: S. cerevisiae wt2 strain growth inhibition, active compounds read high
How it was run: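 Yeast cells were exposed to test compounds, and growth inhibition was measured relative to vehicle-treated controls.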

[11] = NCI Yeast Anticancer Drug Screen. Data for the mlh1 strain (AID 171);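 note: 0% = growth of vehicle-treated control cultures of the same strain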; conditions: S. cerevisiae mlh1 strain growth inhibition, active compounds read high
How it was run: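 Yeast carrying a defined genetic alteration in DNA damage repair or cell cycle control were exposed to test compounds. Growth inhibition was measured relative to vehicle-treated controls.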

[12] = NCI Yeast Anticancer Drug Screen. Data for the sgs1 strain (AID 173);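 note: 0% = growth of vehicle-only control cultures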; conditions: S. cerevisiae sgs1 mutant, active compounds read high
How it was run: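 Yeast mutant strains carrying defined defects in DNA damage repair or cell cycle control were exposed to test compounds. Growth inhibition was scored against vehicle-treated controls.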

[13] = NCI Yeast Anticancer Drug Screen. Data for the mlh1 rad18 strain (AID 175); conditions: S. cerevisiae mlh1 rad18 strain growth inhibition, active compounds read high
How it was run: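 Growth inhibition of the yeast strain was measured after compound exposure and expressed relative to vehicle-treated controls. The strain carries defined defects in DNA damage repair.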

[14] = NCI Yeast Anticancer Drug Screen. Data for the rad18 strain (AID 177); conditions: S. cerevisiae rad18 mutant growth inhibition, active compounds read high
How it was run: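 Yeast carrying a defined DNA damage repair alteration were exposed to compounds. Growth inhibition was expressed relative to vehicle-treated controls.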

[15] = NCI Yeast Anticancer Drug Screen. Data for the cln2 rad14 strain (AID 165);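 note: 0% = growth equal to vehicle treated cultures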; conditions: S. cerevisiae cln2 rad14 strain, active compounds read high
How it was run: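 Yeast carrying cln2 and rad14 alterations (cell cycle control and DNA damage repair) were exposed to compounds. Growth inhibition was measured against vehicle-treated controls.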

[16] = at 5.0 µM (retest, dose inferred, filed as 0.5)
[17] = at 50.0 µM (retest, dose inferred, filed as 5.0)

SMILES: CC(=O)CC[N+](C)(C)C
- growth inhibition ([1]; at 1.2 µM): 0%
- growth inhibition ([1]; at 3.7 µM): 11%
- growth inhibition ([1]; at 11.0 µM): 2%
- growth inhibition ([1]; at 33.0 µM): -5%
- growth inhibition ([1]; at 100.0 µM): 2%
- growth inhibition ([2]; at 1.2 µM): -7%
- growth inhibition ([2]; at 3.7 µM): 4%
- growth inhibition ([2]; at 11.0 µM): -4%
- growth inhibition ([2]; at 33.0 µM): -15%
- growth inhibition ([2]; at 100.0 µM): 7%
- growth inhibition ([3]; at 1.2 µM): -29%
- growth inhibition ([3]; at 3.7 µM): -21%
- growth inhibition ([3]; at 11.0 µM): -17%
- growth inhibition ([3]; at 33.0 µM): -21%
- growth inhibition ([3]; at 100.0 µM): -2%
- growth inhibition ([4]; at 1.2 µM): -14%
- growth inhibition ([4]; at 3.7 µM): -9%
- growth inhibition [4, 16]: 31%
- growth inhibition ([4]; at 11.0 µM): -4%
- growth inhibition ([4]; at 33.0 µM): -14%
- growth inhibition [4, 17]: 100% (active)
- growth inhibition ([4]; at 50.0 µM): 0.7%
- growth inhibition ([4]; at 100.0 µM): -13%
- growth inhibition ([5]; at 1.2 µM): 4%
- growth inhibition ([5]; at 3.7 µM): -3%
- growth inhibition [5, 16]: 22%
- growth inhibition ([5]; at 11.0 µM): -1%
- growth inhibition ([5]; at 33.0 µM): -7%
- growth inhibition [5, 17]: 59%
- growth inhibition ([5]; at 50.0 µM): -22.7%
- growth inhibition ([5]; at 100.0 µM): 4%
- growth inhibition ([6]; at 1.2 µM): 5%
- growth inhibition ([6]; at 3.7 µM): 6%
- growth inhibition ([6]; at 11.0 µM): -5%
- growth inhibition ([6]; at 33.0 µM): 0%
- growth inhibition ([6]; at 100.0 µM): -2%
- growth inhibition [7, 16]: 13%
- growth inhibition [7, 17]: 51%
- growth inhibition ([7]; at 50.0 µM): -30.9%
- growth inhibition ([8]; at 1.2 µM): 17%
- growth inhibition ([8]; at 3.7 µM): 28%
- growth inhibition ([8]; at 11.0 µM): 31%
- growth inhibition ([8]; at 33.0 µM): 31%
- growth inhibition ([8]; at 100.0 µM): 36%
- growth inhibition ([9]; at 1.2 µM): 12%
- growth inhibition ([9]; at 3.7 µM): 16%
- growth inhibition [9, 16]: 20%
- growth inhibition ([9]; at 11.0 µM): 16%
- growth inhibition ([9]; at 33.0 µM): 13%
- growth inhibition [9, 17]: 14%
- growth inhibition ([9]; at 50.0 µM): -24.3%
- growth inhibition ([9]; at 100.0 µM): 27%
- growth inhibition ([10]; at 1.2 µM): -22%
- growth inhibition ([10]; at 3.7 µM): -1%
- growth inhibition ([10]; at 11.0 µM): -25%
- growth inhibition ([10]; at 33.0 µM): -31%
- growth inhibition ([10]; at 100.0 µM): -30%
- growth inhibition ([11]; at 1.2 µM): -13%
- growth inhibition ([11]; at 3.7 µM): -6%
- growth inhibition ([11]; at 11.0 µM): -11%
- growth inhibition ([11]; at 33.0 µM): -9%
- growth inhibition ([11]; at 100.0 µM): -22%
- growth inhibition ([12]; at 1.2 µM): -8%
- growth inhibition ([12]; at 3.7 µM): -12%
- growth inhibition ([12]; at 11.0 µM): 3%
- growth inhibition ([12]; at 33.0 µM): 3%
- growth inhibition ([12]; at 100.0 µM): 23%
- growth inhibition [13, 16]: 26%
- growth inhibition [13, 17]: 80% (active)
- growth inhibition ([13]; at 50.0 µM): 41.9%
- growth inhibition ([14]; at 1.2 µM): -20%
- growth inhibition ([14]; at 3.7 µM): -11%
- growth inhibition ([14]; at 11.0 µM): 14%
- growth inhibition ([14]; at 33.0 µM): -2%
- growth inhibition ([14]; at 100.0 µM): -10%

SMILES: Nc1ccc2cc(Br)c3ccccc3c2c1
- growth inhibition ([1]; at 1.2 µM): 0%
- growth inhibition ([1]; at 3.7 µM): 1%
- growth inhibition ([1]; at 11.0 µM): -2%
- growth inhibition ([1]; at 33.0 µM): -2%
- growth inhibition ([1]; at 100.0 µM): 75% (active)
- growth inhibition ([2]; at 1.2 µM): 3%
- growth inhibition ([2]; at 3.7 µM): 5%
- growth inhibition ([2]; at 11.0 µM): 22%
- growth inhibition ([2]; at 33.0 µM): 39%
- growth inhibition ([2]; at 100.0 µM): 26%
- growth inhibition ([3]; at 1.2 µM): -1%
- growth inhibition ([3]; at 3.7 µM): -3%
- growth inhibition ([3]; at 11.0 µM): -1%
- growth inhibition ([3]; at 33.0 µM): -1%
- growth inhibition ([3]; at 100.0 µM): -3%
- growth inhibition ([4]; at 1.2 µM): 0%
- growth inhibition ([4]; at 3.7 µM): 1%
- growth inhibition [4, 16]: 5%
- growth inhibition ([4]; at 11.0 µM): 1%
- growth inhibition ([4]; at 33.0 µM): 16%
- growth inhibition [4, 17]: 41%
- growth inhibition ([4]; at 50.0 µM): 86.2% (active)
- growth inhibition ([4]; at 100.0 µM): 20%
- growth inhibition ([5]; at 1.2 µM): -3%
- growth inhibition ([5]; at 3.7 µM): -1%
- growth inhibition [5, 16]: -18%
- growth inhibition ([5]; at 11.0 µM): 0%
- growth inhibition ([5]; at 33.0 µM): 3%
- growth inhibition [5, 17]: 6%
- growth inhibition ([5]; at 50.0 µM): 73.7% (active)
- growth inhibition ([5]; at 100.0 µM): 6%
- growth inhibition [7, 16]: 13%
- growth inhibition [7, 17]: 50%
- growth inhibition ([7]; at 50.0 µM): 88.5% (active)
- growth inhibition ([8]; at 1.2 µM): -2%
- growth inhibition ([8]; at 3.7 µM): -19%
- growth inhibition ([8]; at 11.0 µM): -1%
- growth inhibition ([8]; at 33.0 µM): -4%
- growth inhibition ([8]; at 100.0 µM): -16%
- growth inhibition [15, 16]: 15%
- growth inhibition [15, 17]: 18%
- growth inhibition ([15]; at 50.0 µM): 40.1%
- growth inhibition ([9]; at 1.2 µM): 0%
- growth inhibition ([9]; at 3.7 µM): 2%
- growth inhibition [9, 16]: 10%
- growth inhibition ([9]; at 11.0 µM): 2%
- growth inhibition ([9]; at 33.0 µM): -1%
- growth inhibition [9, 17]: 31%
- growth inhibition ([9]; at 50.0 µM): 71.5% (active)
- growth inhibition ([9]; at 100.0 µM): -6%
- growth inhibition ([11]; at 1.2 µM): -1%
- growth inhibition ([11]; at 3.7 µM): -1%
- growth inhibition ([11]; at 11.0 µM): -1%
- growth inhibition ([11]; at 33.0 µM): 1%
- growth inhibition ([11]; at 100.0 µM): 2%
- growth inhibition ([12]; at 1.2 µM): -2%
- growth inhibition ([12]; at 3.7 µM): -2%
- growth inhibition ([12]; at 11.0 µM): -1%
- growth inhibition ([12]; at 33.0 µM): 4%
- growth inhibition ([12]; at 100.0 µM): 9%
- growth inhibition [13, 16]: 28%
- growth inhibition [13, 17]: 65%
- growth inhibition ([13]; at 50.0 µM): 90.3% (active)
- growth inhibition ([14]; at 1.2 µM): -3%
- growth inhibition ([14]; at 3.7 µM): -2%
- growth inhibition ([14]; at 11.0 µM): -4%
- growth inhibition ([14]; at 33.0 µM): -1%
- growth inhibition ([14]; at 100.0 µM): -5%
